Experimental data taken from PubChem BioAssay (NCATS).
Results filed as inconclusive are left out. Entries that show only a call come without a potency. Activity calls are given as the source filed them. Unless noted, calls follow the shape of the dose curve; as a rule, active = well fitted curve in the direction sought with a large enough effect; inconclusive = small, poorly fitted or top-dose-only effect, or another doubt; inactive = no such curve, though single readings can be large; an effect the other way counts as inactive or inconclusive.

Key:
[1] = biological target: Voltage-gated inwardly rectifying potassium channel KCNH2 (Homo sapiens) (UniProt Q12809); experiment: qHTS Assay for Small Molecule Inhibitors of the Human hERG Channel Activity (AID 588834);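 also: lower thallium flux fluorescence means stronger hERG block; nearly all actives have a fitted effect of over 50% in size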; also: potency is read from the fitted curve at half-maximal effect
Sequence of Voltage-gated inwardly rectifying potassium channel KCNH2 (Homo sapiens) (Q12809 whole entry, looked up): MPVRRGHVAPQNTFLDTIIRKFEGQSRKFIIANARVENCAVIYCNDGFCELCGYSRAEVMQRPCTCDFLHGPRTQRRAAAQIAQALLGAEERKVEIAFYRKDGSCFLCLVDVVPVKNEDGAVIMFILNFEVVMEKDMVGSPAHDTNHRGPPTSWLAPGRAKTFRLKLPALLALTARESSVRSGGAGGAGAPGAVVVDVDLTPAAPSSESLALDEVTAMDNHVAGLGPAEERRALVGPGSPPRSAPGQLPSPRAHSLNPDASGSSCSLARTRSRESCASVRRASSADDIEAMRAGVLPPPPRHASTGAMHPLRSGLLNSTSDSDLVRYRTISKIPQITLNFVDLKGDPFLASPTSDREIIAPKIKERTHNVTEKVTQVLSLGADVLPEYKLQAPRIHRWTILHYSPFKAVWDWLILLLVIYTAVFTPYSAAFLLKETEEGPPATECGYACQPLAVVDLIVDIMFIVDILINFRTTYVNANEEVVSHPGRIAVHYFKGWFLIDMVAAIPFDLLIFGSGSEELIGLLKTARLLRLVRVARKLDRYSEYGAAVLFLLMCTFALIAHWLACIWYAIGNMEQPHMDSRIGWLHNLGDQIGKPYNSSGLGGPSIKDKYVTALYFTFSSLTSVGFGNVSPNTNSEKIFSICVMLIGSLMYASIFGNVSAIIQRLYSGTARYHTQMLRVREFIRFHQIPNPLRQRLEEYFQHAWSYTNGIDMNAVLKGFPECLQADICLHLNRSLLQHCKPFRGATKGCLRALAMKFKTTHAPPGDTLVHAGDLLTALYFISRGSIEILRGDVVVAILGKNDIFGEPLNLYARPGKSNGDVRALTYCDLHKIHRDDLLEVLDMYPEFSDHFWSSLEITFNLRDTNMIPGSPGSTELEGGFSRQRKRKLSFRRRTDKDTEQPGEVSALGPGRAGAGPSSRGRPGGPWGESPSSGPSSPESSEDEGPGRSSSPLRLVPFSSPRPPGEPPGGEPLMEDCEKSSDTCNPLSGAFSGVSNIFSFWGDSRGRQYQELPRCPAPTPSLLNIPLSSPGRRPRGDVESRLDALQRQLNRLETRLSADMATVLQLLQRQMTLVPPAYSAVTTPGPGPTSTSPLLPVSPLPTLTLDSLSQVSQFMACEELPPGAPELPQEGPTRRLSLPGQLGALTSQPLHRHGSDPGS
Summary of the method: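 Kinetic FDSS fluorescence; U2OS + hERG BacMam (~100 virus particles/cell); FluxOR Tl+ flux; ~10 min cpd; AC50 (Hill).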

[2] = biological target: Glutaminase kidney isoform, mitochondrial (Homo sapiens) (UniProt O94925); experiment: qHTS for Inhibitors of Glutaminase (GLS): LOPAC Validation (AID 624146); also: nearly all actives have a fitted effect of over 60% in size; also: potency is read from the fitted curve at half-maximal effect
Sequence of Glutaminase kidney isoform, mitochondrial (Homo sapiens) (O94925 whole entry, looked up, canonical isoform): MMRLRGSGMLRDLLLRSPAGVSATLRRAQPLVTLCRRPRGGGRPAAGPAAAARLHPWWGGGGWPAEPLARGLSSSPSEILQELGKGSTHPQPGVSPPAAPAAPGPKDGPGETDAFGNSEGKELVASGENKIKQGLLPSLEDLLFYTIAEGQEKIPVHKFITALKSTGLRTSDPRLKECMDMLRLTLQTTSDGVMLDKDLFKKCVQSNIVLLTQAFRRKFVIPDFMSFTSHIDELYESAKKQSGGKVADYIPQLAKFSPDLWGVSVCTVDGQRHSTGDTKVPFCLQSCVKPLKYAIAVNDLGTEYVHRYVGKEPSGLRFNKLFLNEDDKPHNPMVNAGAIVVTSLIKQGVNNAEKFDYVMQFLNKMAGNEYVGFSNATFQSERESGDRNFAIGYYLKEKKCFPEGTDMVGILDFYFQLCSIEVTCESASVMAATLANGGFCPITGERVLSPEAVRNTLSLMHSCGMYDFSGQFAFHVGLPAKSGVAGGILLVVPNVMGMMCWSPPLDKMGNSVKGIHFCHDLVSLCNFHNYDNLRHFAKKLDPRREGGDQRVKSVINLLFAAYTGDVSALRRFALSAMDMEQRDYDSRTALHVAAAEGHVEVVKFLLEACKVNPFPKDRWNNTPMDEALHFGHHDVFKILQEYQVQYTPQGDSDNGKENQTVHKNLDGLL
Summary of the method: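 Compounds were pin-transferred onto hKGA, after which L-glutamine (1 mM solution) and a detection mix of glutamate oxidase, HRP and Amplex Red were added. Initial and 30 min RT fluorescence reads were collected.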

[3] = qHTS of Trypanosoma Brucei Inhibitors: LOPAC Validation (AID 624147); also: potency is read from the fitted curve at half-maximal effect
Summary of the method: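 TbPYK + substrate in 50 mM TEA pH 7.2, 100 mM KCl, 10 mM MgCl2, 0.05% BSA, 0.01% Tween-20; cpd pinned; ADP 130 uM final; 45 min RT; Kinase-Glo Plus 10 min; luminescence endpoint.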

[4] = biological target: Glucagon-like peptide 1 receptor (Homo sapiens) (UniProt P43220); experiment: qHTS of GLP-1 Receptor Agonists: LOPAC Validation (AID 624148);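 also: higher luminescence signal means agonism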
Sequence of Glucagon-like peptide 1 receptor (Homo sapiens) (P43220 whole entry, looked up): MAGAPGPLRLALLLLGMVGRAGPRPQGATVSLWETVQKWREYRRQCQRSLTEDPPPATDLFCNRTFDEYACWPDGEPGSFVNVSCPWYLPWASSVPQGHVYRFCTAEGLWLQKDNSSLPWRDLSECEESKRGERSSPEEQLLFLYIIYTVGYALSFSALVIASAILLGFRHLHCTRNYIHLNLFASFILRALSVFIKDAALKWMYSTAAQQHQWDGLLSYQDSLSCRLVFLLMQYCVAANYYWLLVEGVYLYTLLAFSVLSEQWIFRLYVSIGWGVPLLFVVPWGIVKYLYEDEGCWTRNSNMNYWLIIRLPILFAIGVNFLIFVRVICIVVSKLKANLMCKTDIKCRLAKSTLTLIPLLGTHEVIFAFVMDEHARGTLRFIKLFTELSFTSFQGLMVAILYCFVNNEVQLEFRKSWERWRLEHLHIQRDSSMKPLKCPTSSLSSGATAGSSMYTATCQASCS
Summary of the method: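 HEK293 cells stably co-expressing GLP-1R and a cAMP-responsive luciferase reporter, plated 12 hours before compound, then incubated 4-6 hr at 37 deg C. Luminescence read 12 min after detection reagent.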

[5] = qHTS of Nrf2 Activators: LOPAC Validation (AID 624149); also: potency is read from the fitted curve at half-maximal effect
Summary of the method: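 Luminescence read-out of ARE-luciferase activation: AREc32_Fluc cells treated with compounds for 24 hr at 37 deg C, then lysed with Steady-Glo for 30 min at room temperature before reading.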

[6] = HTS Assay for Allosteric Antagonists of the Human D2 Dopamine Receptor: Hit Validation in HTRF (AID 624455); also: potency is read from the fitted curve at half-maximal effect;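 also: stable D1 dopamine receptor cell line scored for blocking the D1 response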
Summary of the method: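 First, antagonism was screened by calcium flux in a force-coupled, inducible Hek293 Trex D2 line challenged with EC80 dopamine. Hits then went into an HTRF assay in cells stably expressing D1, testing inhibition of the D1 response.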

[7] = biological target: Luciferin 4-monooxygenase (Photinus pyralis) (UniProt P08659); experiment: Biochemical firefly luciferase enzyme assay for NPC (AID 624030); also: nearly all actives have a fitted effect of over 70% in size; also: potency is read from the fitted curve at half-maximal effect
Sequence of Luciferin 4-monooxygenase (Photinus pyralis) (P08659 whole entry, looked up): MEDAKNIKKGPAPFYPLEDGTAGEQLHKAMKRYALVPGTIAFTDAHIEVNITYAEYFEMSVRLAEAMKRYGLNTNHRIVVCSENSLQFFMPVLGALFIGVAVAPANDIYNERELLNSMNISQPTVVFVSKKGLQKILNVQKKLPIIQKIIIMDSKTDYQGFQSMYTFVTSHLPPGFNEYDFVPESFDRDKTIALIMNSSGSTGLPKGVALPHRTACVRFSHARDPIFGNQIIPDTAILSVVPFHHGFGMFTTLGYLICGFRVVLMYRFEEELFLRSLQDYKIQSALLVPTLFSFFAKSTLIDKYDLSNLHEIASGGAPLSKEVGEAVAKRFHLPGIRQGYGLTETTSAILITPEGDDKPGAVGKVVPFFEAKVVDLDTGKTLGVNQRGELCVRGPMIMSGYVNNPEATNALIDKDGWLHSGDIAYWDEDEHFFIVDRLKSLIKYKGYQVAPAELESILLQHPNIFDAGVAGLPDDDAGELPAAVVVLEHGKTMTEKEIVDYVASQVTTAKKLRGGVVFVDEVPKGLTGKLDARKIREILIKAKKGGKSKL
Summary of the method: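 Purified P. pyralis luciferase at 10 nM in 50 mM Tris Acetate (final), luminescence read within 5 minutes of enzyme addition to compounds. Activity normalised to PTC124 versus DMSO; concentration-response curves classed by r2, magnitude and activity.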

[8] = S16 Schwann cell PMP22 intronic element firefly luciferase assay (AID 624032); also: nearly all actives have a fitted effect of over 30% in size; also: potency is read from the fitted curve at half-maximal effect
Summary of the method: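 Rat S16 Schwann cells stably carrying firefly luciferase driven by a PMP22 intronic element, in 10% FBS, treated 24 h at 37 C. ONE-Glo luminescence normalized to PTC124 control and DMSO (0%); curves classed by r2, magnitude and activity.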

[9] = S16 Schwann cell PMP22 intronic element beta-lactamase assay (AID 624044; calls by dose curve; also: nearly all actives have a fitted effect of over 15% in size)
Summary of the method: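 Rat S16 Schwann cells with beta-Lac driven by a PMP22 intronic element, compound-treated 24 h at 37 °C. LiveBLAzer FRET B/G read: 460 nm normalized to potassium clavulanate vs DMSO; 535 nm FRET as viability; concentration-effect curves classified.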

[10] = S16 Schwann cell viability assay (CellTiter-Glo assay) (AID 624031); also: nearly all actives have a fitted effect of over 70% in size; also: potency is read from the fitted curve at half-maximal effect
Summary of the method: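 Native S16 rat Schwann cells in DMEM/10% FBS without phenol red were incubated overnight, then exposed to compounds for 24 h at 37 °C/5% CO2. Viability was read as ATP luminescence (CellTiter-Glo), normalized to no-cell wells and DMSO (0%).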

| SMILES | Potency [1] | Potency [2] | Potency [3] | outcome [4] | Potency [5] | Potency [6] | Potency [7] | Potency [8] | Potency [9] | Potency [10] |
| --- | --- | --- | --- | --- | --- | --- | --- | --- | --- | --- |
| CN1CC[C@@]2(C)c3cc(O)ccc3N(C)C12 (some centres not stated) | 35.5 µM (active) | 10 µM (active) | inactive | inactive | inactive | inactive | – | – | – | – |
| NC(=O)CI | inactive | inactive | – | inactive | inactive | inactive | – | – | – | – |
| CCN1C[C@@]2(COC)C3[C@@H](OC)C4[C@@H]1C3([C@@H]1C[C@]3(O)[C@H](OC(=O)c5ccccc5)[C@@H]1[C@]4(OC(C)=O)[C@@H](O)[C@@H]3OC)[C@H](OC)C[C@H]2O | – | inactive | inactive | inactive | inactive | inactive | – | – | – | – |
| NC(N)=NOCC[C@H](N)C(=O)O | inactive | – | inactive | inactive | inactive | inactive | – | – | – | – |
| COc1ccc2[nH]cc(CCN)c2c1 | inactive | – | inactive | inactive | inactive | – | – | – | – | – |
| O=S1(=O)N(CCN2CC=C(c3c[nH]c4cc(F)ccc34)CC2)c2cccc3c2N1CCC3 | 7.08 µM (active) | – | inactive | inactive | inactive | inactive | – | – | – | – |
| C[Se]C[C@H](N)C(=O)O | inactive | inactive | – | inactive | inactive | inactive | – | – | – | – |
| NC(N)=Nc1ccc2[nH]c3c(c2c1)C[C@@]1(O)[C@H]2Cc4ccc(O)c5c4[C@@]1(CCN2CC1CC1)[C@H]3O5 | inactive | – | inactive | – | 2.91 µM (active) | inactive | – | – | – | – |
| Oc1ccc2c3c1O[C@H]1c4[nH]c5ccccc5c4C[C@@]4(O)C(C2)N(CC2CC2)CCC314 (some centres not stated) | 0.794 µM (active) | – | inactive | inactive | inactive | inactive | – | – | – | – |
| C[N+]1(C)CCOC(O)(c2ccc(-c3ccc(C4(O)C[N+](C)(C)CCO4)cc3)cc2)C1 (configuration not stated) | inactive | – | inactive | inactive | inactive | inactive | – | – | – | – |
| Cc1[nH]c2ccc(O)cc2c1CCN | inactive | – | inactive | inactive | inactive | inactive | – | – | – | – |
| CN(N=O)c1ccc(O)c(O)c1 | inactive | inactive | – | inactive | inactive | – | – | – | – | – |
| CC(=O)c1c(O)c(C)c(O)c(Cc2c(O)c3c(c(C(=O)/C=C/c4ccccc4)c2O)OC(C)(C)C=C3)c1O | inactive | – | inactive | inactive | inactive | inactive | – | – | – | – |
| CC12NC(Cc3ccccc31)c1ccccc12 (configuration not stated) | – | inactive | inactive | inactive | inactive | inactive | inactive | inactive | inactive | – |
| CC(Cc1ccc(OCC(=O)O)cc1)NCC(O)c1cccc(Cl)c1 (configuration not stated) | inactive | inactive | inactive | – | inactive | inactive | – | – | – | – |
| COc1ccc2c(c1)c(CCN1CCOCC1)c(C)n2C(=O)c1cccc(Cl)c1Cl | – | inactive | inactive | inactive | inactive | inactive | – | – | – | – |
| CN1c2ccccc2C(NCCCCCCC(=O)O)c2ccc(Cl)cc2S1(=O)=O (configuration not stated) | – | – | – | – | – | – | – | inactive | inactive | inactive |
| [Cl][Pt][Cl] | – | – | – | – | – | – | inactive | – | – | – |
| NNC(=O)c1ccc(O)cc1 | inactive | – | inactive | inactive | inactive | inactive | – | – | – | – |
| CCOC(=O)c1ncn2c1[C@@H]1CCCN1C(=O)c1cc(OC)ccc1-2 | – | inactive | inactive | inactive | inactive | inactive | – | – | – | – |
| c1cc2c(c(NC3=NCCN3)c1)CCCC2 | – | – | – | – | – | – | inactive | inactive | inactive | inactive |

| SMILES | Potency [1] | Potency [2] | Potency [3] | outcome [4] | Potency [5] | Potency [6] | Potency [7] | Potency [8] | Potency [9] | Potency [10] |
| --- | --- | --- | --- | --- | --- | --- | --- | --- | --- | --- |
| O=[N+]([O-])c1ccc2nc(N3CCNCC3)ccc2c1 | inactive | – | inactive | inactive | inactive | inactive | – | – | – | – |
| COc1ccc2[nH]c3c(c2c1)CCNC3 | inactive | – | inactive | inactive | inactive | inactive | – | – | – | – |
| C=CCN(C1=NCCN1)c1c(Cl)cccc1Cl | – | inactive | inactive | inactive | inactive | inactive | inactive | inactive | inactive | inactive |
| CC(N)[C@H](O)c1ccc(O)c(O)c1 (some centres not stated) | inactive | inactive | inactive | – | inactive | inactive | – | – | – | – |
| O=c1c2ccccc2[se]n1-c1ccccc1 | – | 2.82 µM (active) | 19 µM (active) | inactive | – | inactive | 8.09 µM (active) | 28.7 µM (active) | inactive | 12.8 µM (active) |
| C[N+]1(C)C2CCC1CC(OC(=O)c1c[nH]c3ccccc13)C2 (configuration not stated) | – | inactive | inactive | inactive | inactive | inactive | inactive | inactive | inactive | inactive |
| CNC(=O)OCC[N+](C)(C)C | – | – | – | – | – | – | inactive | inactive | inactive | inactive |
| c1ccc2cc(CC3=NCCN3)ccc2c1 | – | inactive | inactive | inactive | inactive | inactive | inactive | inactive | inactive | inactive |
| C=CCN1CCc2cccc3c2[C@H]1Cc1ccc(O)c(O)c1-3 | – | 0.891 µM (active) | – | inactive | inactive | 0.0517 µM (active) | – | – | – | – |
| N[C@@H](Cn1ccc(=O)[nH]c1=O)C(=O)O | – | inactive | inactive | inactive | inactive | inactive | – | – | – | – |
| CC(=O)OCC1=C(C(=O)O)N2C(=O)[C@@H](NC(=O)CCC[C@@H](N)C(=O)O)[C@H]2SC1 | – | inactive | inactive | inactive | inactive | inactive | – | – | – | – |
| NC(Cc1ccc(N(CCCl)CCCl)cc1)C(=O)O (configuration not stated) | – | – | inactive | inactive | inactive | inactive | – | – | – | – |
| C[C@H](N)CN1CCc2ccc(Br)cc21 | – | – | inactive | inactive | inactive | inactive | – | – | – | – |
| CCCN(CCC)C1Cc2cc(OC)c(OC)cc2C1 | – | inactive | inactive | inactive | inactive | inactive | – | – | – | – |
| CCCN1CCc2cccc3c2[C@H]1Cc1ccc(O)c(O)c1-3 | – | 1.41 µM (active) | – | inactive | inactive | – | – | – | – | – |
| CN1C2CCC1CC(OC(c1ccccc1)c1ccccc1N)C2 (configuration not stated) | – | inactive | inactive | inactive | inactive | inactive | – | – | – | – |
| C[C@H](N)Cc1cccc(C(F)(F)F)c1 | – | inactive | inactive | inactive | inactive | inactive | – | – | – | – |
| C[C@@H]1O[C@H](C[N+](C)(C)C)CS1 | – | inactive | inactive | inactive | inactive | inactive | – | – | – | – |
| CC(C)(C)c1cc(C=C(C#N)C#N)cc(C(C)(C)C)c1O | – | 12.6 µM (active) | – | inactive | inactive | inactive | – | – | – | – |
| CCn1cnc2c(Nc3cccc(Cl)c3)nc(N[C@@H]3CCCC[C@@H]3N)nc21 | – | inactive | inactive | inactive | inactive | inactive | – | – | – | – |
